ELG1 DNA repair: ELG1-dependent DNA repair inhibition. HEK293T ELG1-luciferase reporter, luminescence, 16 h; DNA damage induced by 5-fluorouridine. 330,000 tested, 2.3% active. Potency, µM (series often up to 46.1 µM), inactives show top-dose activity change, negative = inhibition, hits mostly inhibitors; also: potency is read from the fitted curve at half-maximal effect; nearly all actives have a fitted effect of over 55% in size
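Overnight (16 hr) co-exposure of 2,000 cells/well to 5-fluorouridine and compound at 37 °C preceded detection. Luciferase was quantified via ONE-Glo luminescence; loss of signal denotes inhibition.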
B2AR arrestin: agonists driving beta-arrestin recruitment to human beta2-adrenergic receptor; 330,000 tested, 0.02% active; Potency, µM (doses to about 46.1 µM), without a hit: at the highest dose activation, most hits filed as activators; AID 492947; P07550; beta-arrestin recruitment to beta2AR, cell-based reporter;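 also: potency is read from the fitted curve at half-maximal effect; 0% = DMSO controls and full agonism = EC100 isoproterenol or metaproterenol; nearly all actives have a fitted effect of over 65% in size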
Target sequence (P07550 whole entry, looked up): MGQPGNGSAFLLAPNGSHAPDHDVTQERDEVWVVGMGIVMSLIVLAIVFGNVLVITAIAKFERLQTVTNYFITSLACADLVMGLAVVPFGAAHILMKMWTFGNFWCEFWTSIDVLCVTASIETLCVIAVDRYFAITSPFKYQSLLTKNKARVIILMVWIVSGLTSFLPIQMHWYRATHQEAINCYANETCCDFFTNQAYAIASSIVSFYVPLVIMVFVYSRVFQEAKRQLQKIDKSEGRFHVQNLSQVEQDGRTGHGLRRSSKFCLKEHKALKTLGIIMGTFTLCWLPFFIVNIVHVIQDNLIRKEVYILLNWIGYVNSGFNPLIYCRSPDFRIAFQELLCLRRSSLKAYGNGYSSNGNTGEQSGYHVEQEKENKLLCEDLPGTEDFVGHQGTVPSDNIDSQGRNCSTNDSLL
VP16 counter: inhibits Gal4-VP16 luciferase reporter, ROR gamma counter-screen. Drosophila S2 Gal4-VP16 UAS-luciferase, luminescence, 20 h. Potency, µM (titrated, usually from 53.6 µM), inactives show at the highest dose activity, negative = inhibition, actives largely listed as inhibitors. 310,000 tested, 3.5% active. AID 2546;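 also: Gal4-VP16 expression switched on by copper sulfate through the metallothionein promoter; potency is read from the fitted curve at half-maximal effect; nearly all actives have a fitted effect of over 50% in size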
RORg inh: ROR gamma (mouse) transcription inhibition | Potency, µM (highest dose often 53.6 µM), without a hit: at the top dose activity change, negative = inhibition, hits mostly inhibitors | 310,000 tested, 5.4% active | P51450 | Drosophila S2 Gal4-RORgamma UAS-luciferase reporter, 20 h; also: potency is read from the fitted curve at half-maximal effect; nearly all actives have a fitted effect of over 60% in size
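In this cell-based reporter format, copper sulfate (700 uM final) drives Gal4–ROR gamma fusion expression from a metallothionein promoter in Drosophila Schneider cells; compounds preincubated 1 hr, reporter read after 20 hr at ambient temperature.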
TSHR antag: blocks TSH signaling through the human TSH receptor; P16473; TSHR-expressing cells, TSH-stimulated cAMP HTRF, 2 h; active compounds read low; activity change, negative = inhibition, % at 11.5 µM; 330,000 tested, 0.2% active; AID 504810;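 active = activity change below a set negative limit, meaning inhibition stronger than a set level, cut at about -70% in these data; inconclusive = activity change between two set negative limits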
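Antagonism was scored as loss of TSH-driven cAMP in TSHR cells, stimulated with 4nM TSH (EC80) for 2 hours at 37 deg C and detected by homogeneous HTRF competition immunoassay.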
Starred values were filed as active, the others as inactive; [ ] = another dose, or the depositor's remark. Compounds with a hit are over-represented: about 7.5% of the library has one in this group of screens. Unless noted, calls follow the shape of the dose curve; as a rule, active = well fitted curve in the direction sought with a large enough effect; inconclusive = small, poorly fitted or top-dose-only effect, or another doubt; inactive = no such curve, though single readings can be large; an effect the other way counts as inactive or inconclusive. Unless noted, % is scaled to controls: 0 for no effect and ±100 for the full control effect.

How did S=C(Nc1ccc2nsnc2c1)NC1CCCCC1 do in these assays?
ELG1 DNA repair: inconclusive; B2AR arrestin: 0%; VP16 counter: 5µM*; RORg inh: 2.5µM*; TSHR antag: 32

How did S=C(NCCc1ccccn1)Nc1ccccc1Cl do in these assays?
ELG1 DNA repair: inconclusive; B2AR arrestin: 0%; VP16 counter: 13µM*; RORg inh: 6.3µM*; TSHR antag: 19

How did COc1ccc(-n2c(=O)c(-c3ccc(F)c(F)c3)nc3cncnc32)cc1 do in these assays?
VP16 counter: -4%; RORg inh: -1%

What do the screens show for `Cc1ccc2c(c1)C1CN(C)CCC1N2C(=S)NC(=O)c1ccc(Cl)cc1Cl` (stereo unspecified)?
ELG1 DNA repair: -10%; B2AR arrestin: 7%; VP16 counter: 0.89µM*; RORg inh: 0.28µM*; TSHR antag: 4

Results for CN(C)C(=O)Nc1ccc(Oc2ccc(Cl)cc2)cc1 ?
VP16 counter: inconclusive; RORg inh: 19%

Results for O=C(Nc1nccs1)c1ccc([N+](=O)[O-])cc1 ?
ELG1 DNA repair: inconclusive; B2AR arrestin: -1%; VP16 counter: -7%; RORg inh: 8.9µM*; TSHR antag: 8

What do the screens show for `CCOC(=O)C1=C(O)/C(=C/c2ccc(OCC(=O)O)c(OCC)c2)SC1=Nc1ccccc1`?
ELG1 DNA repair: -2%; B2AR arrestin: 0%; VP16 counter: -12%; RORg inh: 30%; TSHR antag: -11

How did CC1=NN(C(=O)c2ccc(Cl)cc2)C(O)(c2ccccc2)C1 (stereo unspecified) do in these assays?
ELG1 DNA repair: -7%; B2AR arrestin: 0%; VP16 counter: 13µM*; RORg inh: 10µM*; TSHR antag: 12

How did COc1ccc(OCC(=O)Nc2ccc(N3CCOCC3)c(Cl)c2)cc1 do in these assays?
ELG1 DNA repair: inconclusive; B2AR arrestin: 0%; VP16 counter: 3%; RORg inh: -19%; TSHR antag: -9

What do the screens show for `Cc1cccc(C(=O)NC(=S)NNC(=O)c2ccc(Cl)cc2)c1`?
ELG1 DNA repair: inconclusive; B2AR arrestin: -1%; VP16 counter: inconclusive; RORg inh: 10µM*; TSHR antag: -36

Results for CCn1nc(NC(=O)Cc2ccc(OC)cc2)c2cc3cc(C)ccc3nc21 ?
ELG1 DNA repair: inconclusive; B2AR arrestin: 0%; VP16 counter: -9%; RORg inh: -1%; TSHR antag: 10

How did O=[N+]([O-])c1ccc(O)c(/C=N/n2c(CO)nc3ccccc32)c1 do in these assays?
ELG1 DNA repair: 26µM*; B2AR arrestin: 0%; VP16 counter: 29%; RORg inh: -4%; TSHR antag: -2

What do the screens show for `Cc1c(C(=O)Nc2cccc(Cl)c2)oc2ccc(S(=O)(=O)N3CCC4(CC3)OCCO4)cc12`?
ELG1 DNA repair: 9.2µM*; B2AR arrestin: -1%; VP16 counter: -1%; RORg inh: 23%; TSHR antag: 22

Results for CC(C)N(Cc1ccccc1)C(=O)CC(=O)N(Cc1ccccc1)C(C)C ?
ELG1 DNA repair: -8%; B2AR arrestin: 0%; VP16 counter: 4%; RORg inh: -16%; TSHR antag: 2

Results for Cc1ccc(Cn2c(Cc3ccccc3)nc3ccccc32)cc1 ?
ELG1 DNA repair: 10%; B2AR arrestin: -1%; VP16 counter: inconclusive; RORg inh: 8.9µM*; TSHR antag: 0

What do the screens show for `O=S(=O)(c1ccc2nc(-c3ccco3)c(-c3ccco3)nc2c1)N1CCOCC1`?
ELG1 DNA repair: 16µM*; B2AR arrestin: -1%; VP16 counter: -14%; RORg inh: -17%; TSHR antag: 20

What do the screens show for `CCn1cc(C(=O)O)c(=O)c2cc(F)c(N3CCN(C(=S)NC(=O)c4ccc(Br)cc4)CC3)cc21`?
ELG1 DNA repair: 5%; B2AR arrestin: 0%; VP16 counter: -3%; RORg inh: 0.63µM*; TSHR antag: -2

What do the screens show for `FC(F)(F)c1cccc(-c2nc3nc(Cl)c(Cl)nc3[nH]2)c1`?
ELG1 DNA repair: inconclusive; B2AR arrestin: 0%; VP16 counter: 5.6µM*; RORg inh: 10µM*; TSHR antag: inconclusive

What do the screens show for `CC[C@]12c3[nH]c4ccccc4c3CCN1C(=O)C(CC(=O)NCc1cccc(C(F)(F)F)c1)C[C@@H]2C(=O)N1CCN(C(=O)c2ccco2)CC1` (stereo partly specified)?
ELG1 DNA repair: inconclusive; B2AR arrestin: -1%; TSHR antag: 3

How did O=C(C1CC1)N1CCc2cc(Br)cc(S(=O)(=O)N3CCCCCC3)c21 do in these assays?
ELG1 DNA repair: inconclusive; B2AR arrestin: 0%; VP16 counter: -26%; RORg inh: -7%; TSHR antag: -12

Results for COc1cccc(NC(=O)CSc2nc3n[nH]c(C)c3c(=N)n2-c2cccc(OC)c2)c1 ?
ELG1 DNA repair: inconclusive; B2AR arrestin: 0%; VP16 counter: -1%; RORg inh: 33%; TSHR antag: -9

How did Cc1ccnc2nc(C(=O)OCC(=O)N3CC(C)CC(C)C3)nn12 (stereo unspecified) do in these assays?
ELG1 DNA repair: 14%; B2AR arrestin: 0%; TSHR antag: -4

Results for CC(C)CC(=O)NC(=S)NNC(=O)c1ccc([N+](=O)[O-])cc1 ?
ELG1 DNA repair: -3%; B2AR arrestin: 0%; VP16 counter: 5.6µM*; RORg inh: 4µM*; TSHR antag: 25

How did CC(=O)c1c(N2CCCC2)[nH]c(-c2ccccc2)nc1=S do in these assays?
ELG1 DNA repair: -1%; B2AR arrestin: 0%; VP16 counter: 7.9µM*; RORg inh: 5.6µM*; TSHR antag: -14

Results for C=CCC1(CC=C)CCCN1C(=O)c1cc(COc2ccc(F)c(F)c2)on1 ?
ELG1 DNA repair: inconclusive; B2AR arrestin: 0%; VP16 counter: inconclusive; RORg inh: 9%; TSHR antag: -10

Results for CC(C)=CCSc1nnc([C@@H](NC(=O)OC(C)(C)C)C(C)C)o1 ?
ELG1 DNA repair: inconclusive; B2AR arrestin: 0%; VP16 counter: 20%; RORg inh: -19%; TSHR antag: -13

Results for N#Cc1ccsc1NC(=O)c1cccc([N+](=O)[O-])c1 ?
ELG1 DNA repair: 5.8µM*; B2AR arrestin: 1%; VP16 counter: 9%; RORg inh: 40%; TSHR antag: -2

How did CC1=C(C(=O)OCC(C)C)C(c2cccs2)NC(=S)N1 (stereo unspecified) do in these assays?
ELG1 DNA repair: -9%; B2AR arrestin: -1%; VP16 counter: 2.5µM*; RORg inh: 11µM*; TSHR antag: 1

What do the screens show for `CC(C)(C)Nc1oc(-c2ccccc2)nc1-c1ccccc1`?
VP16 counter: 2%; RORg inh: -21%

How did CCOC(=O)c1ccc2nc(Nc3nc4ccc(F)cc4s3)sc2c1 do in these assays?
ELG1 DNA repair: inconclusive; B2AR arrestin: 0%; VP16 counter: -18%; RORg inh: 0.79µM*; TSHR antag: 2
